ADAM17 inh = inhibitors of human ADAM17; P78536; recombinant ADAM17, EDANS/DABCYL FRET peptide cleavage; hit rate 0.83% among 370,000; inhibition, % at 6.95 µM;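 active = inhibition above the mean of compounds lying between control limits plus 3 SD, set per campaign, cut at about 8.5% in these data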
Target sequence (P78536 215-824 limits assumed): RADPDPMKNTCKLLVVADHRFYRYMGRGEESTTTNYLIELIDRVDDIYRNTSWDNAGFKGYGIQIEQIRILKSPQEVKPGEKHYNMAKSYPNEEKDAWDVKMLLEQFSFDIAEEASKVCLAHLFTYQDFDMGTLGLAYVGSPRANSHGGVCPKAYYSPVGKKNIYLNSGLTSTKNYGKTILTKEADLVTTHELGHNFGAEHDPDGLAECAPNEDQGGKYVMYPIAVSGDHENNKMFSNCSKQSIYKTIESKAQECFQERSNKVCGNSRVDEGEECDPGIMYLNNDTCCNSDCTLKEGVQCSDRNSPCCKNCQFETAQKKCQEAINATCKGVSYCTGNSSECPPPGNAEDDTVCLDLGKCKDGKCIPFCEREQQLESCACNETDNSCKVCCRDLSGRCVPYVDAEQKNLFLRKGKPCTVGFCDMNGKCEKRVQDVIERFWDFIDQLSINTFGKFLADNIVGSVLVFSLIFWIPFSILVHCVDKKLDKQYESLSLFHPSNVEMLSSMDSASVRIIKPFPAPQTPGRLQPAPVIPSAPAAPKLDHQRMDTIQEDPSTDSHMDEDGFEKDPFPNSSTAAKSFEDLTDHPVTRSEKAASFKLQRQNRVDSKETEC
ADAM10 inh = ADAM10 inhibition, QFRET primary screen; recombinant ADAM10, EDANS/DABCYL FRET peptide cleavage, 3 h; inhibition, % at 7 µM; O14672; hit rate 0.62% among 370,000;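 active = inhibition above a per-campaign cutoff equal to the mean of compounds falling between control-based bounds plus 3 SD, cut at about 20% in these data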
PLC-beta3 inh = blocks human PLC-beta3 enzyme activity. hit rate 0.18% among 370,000. Q01970. AID 720704. inhibition, % at 12.2 µM. Purified PLC-beta3, fluorogenic substrate, fluorescence; in the data active = inhibition above about 11%
PLCg1 inh = blocks human PLC-gamma1 enzyme activity. P19174. purified PLC-gamma1, fluorogenic substrate, fluorescence. inhibition, % at 12.2 µM. hit rate 0.84% among 370,000; in the data active = inhibition above about 9.5%
KLK7 zymogen act = activates the human kallikrein-7 zymogen; P49862; purified proKLK7, EDANS-DABCYL substrate fluorescence; 100% is mature enzyme control, 0% vehicle; activation, % at 7 µM; hit rate 0.9% among 370,000; AID 652039;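 active = activation above the mean of all tested compounds plus 3 SD, computed per campaign excluding outliers beyond control limits, cut at about 13% in these data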
KLK7 act conf = confirmation of human kallikrein-7 zymogen activators; shares compounds with KLK7 zymogen act; purified proKLK7, EDANS-DABCYL substrate fluorescence; scaled: vehicle 0, mature enzyme 100; activation, % at 7 µM; hit rate 68% among 3,200; AID 686949;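 active = activation, as change over the incubation, above the mean of all tested compounds plus 3 SD, cut at about 13% in these data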
EDANS-DABCYL int = optically interferes with EDANS-DABCYL signal, flagging KLK7 hits; shares compounds with KLK7 zymogen act; EDANS-DABCYL substrate fluorescence interference, no enzyme, 4 h; solvent 0%, active enzyme control 100%; activation, % at 7 µM; hit rate 80% among 3,200; AID 686952;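 active = activation above the all-compound mean plus 3 SD, ignoring values outside control-based bounds, cut at about 4.8% in these data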;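 note: value is the 4 h activation minus the activation read at time zero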
EDANS interf = EDANS fluorescence interference in dose response, no enzyme. shares compounds with KLK7 zymogen act. EDANS-DABCYL peptide fluorescence interference. EC50, µM. hit rate 20% among 250;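 active = compounds that raise the fluorescence signal in this interference counterscreen, with EC50 at or below 10 µM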;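 note: intact quenched peptide substrate alone read at 355 nm excitation and 520 nm emission; signal is fluorescence gain from T0 to T4 after four hours at room temperature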
A number is an active result; – = inactive; · = no result shown. Sampled rows, rich in hits. Any-hit rate of the full collection: about 2.9%.

SMILES	ADAM17 inh	ADAM10 inh	PLC-beta3 inh	PLCg1 inh	KLK7 zymogen act	KLK7 act conf	EDANS-DABCYL int	others
Nc1c(C(=O)Nc2ccccc2)c2nc3ccccc3nc2n1CCCN1CCOCC1	–	–	–	–	–	·	·
S=C(Nc1ccccc1)Nc1ccccn1	–	–	–	–	–	·	·
O=C(O)CCc1nn2c3ccccc3n(CCN3CCCCC3)c2nc1=O	–	–	–	–	46	–	11
C/C(=N/NS(=O)(=O)c1ccc(C)cc1C)c1c[nH]c2ccccc12	–	–	–	–	–	·	·
CCOc1ccccc1C1C2=C(COC2=O)Nc2cc3c(cc21)OCO3 (stereo not drawn)	–	–	–	–	16.1	–	–
COc1cccc(CNC(=S)Nc2ccc3c(c2)c(=O)n(C)n3C)c1	–	–	–	–	25	–	13
COc1cc2c(cc1OC)/C(=C/C(=O)N1CCOCC1)NC(C)(C)C2	–	–	–	–	60	–	13
Cc1cc2oc3cc(NCCC4CCCN4C)ccc3c(=O)c2cc1C (stereo not drawn)	–	–	–	–	62	68	64
COc1ccc2c(c1)CCCN2C(=O)C1CCCN(S(=O)(=O)c2c(C(C)C)cc(C(C)C)cc2C(C)C)C1 (stereo not drawn)	–	–	–	–	–	·	·
CCOc1ccc(/C=N/NC(=O)c2nnn(-c3nonc3N)c2-c2cccs2)cc1	–	–	–	–	80	–	–
CC1CN(S(=O)(=O)c2cccc(C(=O)OCc3cc(=O)oc4cc(O)ccc34)c2)CC(C)O1 (stereo not drawn)	–	–	–	–	375	540	528
CCOC(=O)c1c(-c2ccccc2)oc2ccc(OCC(=O)O)cc12	–	–	–	–	25	25	25
COc1ccc(CC(=O)NNS(=O)(=O)c2cccc([N+](=O)[O-])c2)cc1OC	–	–	–	–	–	·	·
COc1ccc(NC(=O)NNC(=O)CCc2ccc(O)c(O)c2)cc1OC	–	–	–	–	24	27	24
C[C@@H]1COc2cccc(F)c2S(=O)(=O)N1C	–	–	–	–	–	·	·
CCN(CC)CCN1C(=O)c2ccccc2NC1c1ccc(F)cc1 (stereo not drawn)	–	–	–	–	92	37	34
O=C1NC[C@@H](CCCCN2CCN(CCC3CCCCC3)C(=O)C2=O)N(CC2CCCCC2)C1=O	–	–	–	–	–	·	·
Cc1oc2c(CN3CCCCC3)c(O)ccc2c(=O)c1-c1ccc(Cl)cc1	–	–	–	–	38.3	28.1	34.0
C[C@H]1[C@@H](NC(=O)c2cccc(C(F)(F)F)c2)CC[C@@]23CCCN2C(=O)CCC[C@@H]13	–	–	–	–	·	·	·
C#CCn1c(=NC(=O)c2ccc(S(=O)(=O)N3CCCc4ccccc43)cc2)sc2cc(S(N)(=O)=O)ccc21	–	–	–	–	50.8	–	23.9
Cc1ccc(CNC(=O)CCCCCNc2nc(=S)[nH]c3ccccc23)cc1	–	–	–	–	–	·	·
COc1ccc(-n2c(O)c(/C=N/NS(=O)(=O)c3cccc([N+](=O)[O-])c3)c3ccccc3c2=O)cc1OC	–	–	–	–	24.2	76.8	66.9
COc1cc2c(cc1OC)C(=O)N1[C@H]3c4cc(C)ccc4OC[C@@H]3[C@H](c3ccccc3)[C@]1(C)C(=O)N2	–	–	–	–	–	·	·
CCNc1ccc(S(=O)(=O)NCCN(C)C)cc1[N+](=O)[O-]	–	–	–	–	–	·	·
CCCCCn1c(N)c(C#N)c2nc3ccccc3nc21	–	–	–	–	22	–	–
SMILES	ADAM17 inh	ADAM10 inh	PLC-beta3 inh	PLCg1 inh	KLK7 zymogen act	KLK7 act conf	EDANS-DABCYL int	others
CC12CN3CC(C)(CN(C1)C3c1ccc3c(c1)OCO3)C2 (stereo not drawn)	–	–	–	–	–	·	·
NC(=O)COC(=O)c1cc(-c2ccco2)nc2ccccc12	–	–	–	–	161.2	63.1	72.2
C[C@@H]1ON(C)[C@H]2C[C@H]3c4[nH]c5cccc(Br)c5c4CCN3C(=O)[C@@H]12	–	–	–	–	–	·	·
O=C(NN=C1CCCC1)c1cc(Cl)cc(Cl)c1O	–	–	–	–	18	–	15
COc1ccccc1C(CC(=O)O)c1ccc2c(c1)OCO2 (stereo not drawn)	–	–	–	–	–	·	·
Cc1ccc(SCc2cc(=O)n3[nH]c(C)nc3n2)cc1	–	–	–	–	–	·	·
COc1ccc(C2=Nc3ccccc3C2(O)CCN2C(=O)c3ccccc3C2=O)cc1 (stereo not drawn)	–	–	–	–	16.1	22.0	22.4
CCOC(=O)c1[nH]c(C)c(C(=O)Nc2ccc(F)cc2)c1C	–	–	–	–	–	·	·
COc1ccc(C(OCC(O)CNCCc2ccccc2)c2ccc(OC)cc2)cc1 (stereo not drawn)	–	–	–	–	–	·	·
CCn1cc(C2C(C(=O)Nc3ccc(Br)cn3)=C(C)NC3=C2C(=O)CCC3)c(C)n1 (stereo not drawn)	–	–	–	–	16	17	17
CCOc1ccc(-c2cc(C(=O)NCCCN3CCOCC3)c3ccccc3n2)cc1	–	–	–	–	18.4	–	9.6
COc1ccc(OC)c(CCNC(=O)C2CCN(c3ncnc4c3nc3n4CCCCC3)CC2)c1	–	–	–	–	–	·	·
COc1ccc(Sc2cccc3c2S(=O)(=O)N([C@H](C)c2ccccc2)C[C@@H](COCc2ccccc2)O3)cc1OC	–	–	–	–	–	·	·
CC1CC(C)CN(C(=O)Cn2c(SCC(=O)N3CCc4ccccc4C3)nc3ccccc32)C1 (stereo not drawn)	–	–	–	–	–	·	·
COC(=O)C1CN(Cc2cn(Cc3ccc(Cl)cc3)nn2)CCS(=O)(=O)N1Cc1ccc(Cl)cc1 (stereo not drawn)	–	–	–	–	–	·	·
O=C(NCc1ccco1)c1cc(-c2cccs2)nc2ccccc12	–	–	–	–	–	·	·
O=C(c1cnn2c(C(F)(F)F)cc(-c3cccs3)nc12)N1CCN(C(c2ccccc2)c2ccccc2)CC1	–	–	–	–	–	·	·
Cc1ccc(CNC(=O)CSc2nc3n[nH]c(C)c3c(=N)n2-c2cccc(C)c2)cc1	–	–	–	–	13.4	27.6	27.3
C[C@H](NC(=O)c1nc[nH]c1C(=O)NCCCCCNC(=O)OC(C)(C)C)C(=O)OCc1ccccc1	–	–	–	–	–	·	·
